From the supplement of paper PMC6555819 come the findings set out here.

In the test the test system is PPARg:RXRa (NR concentration 180 nM, RXRa partner concentration 90 nM). The test can be described thus: PBM binding z-score (relative to random genomic background probes); higher = stronger binding; sequences stand for … in GC…GCGATTGACAGCGTAGAATGAAGG
Put shortly: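 Custom Agilent 4×180K protein-binding microarrays carried double-stranded probes, each with a 34-nt variable region. These regions held direct-repeat seeds, single-nucleotide variants, half-site ablations and random human genomic background sequences. Ligand-free nuclear receptor dimers were incubated on the arrays for 1 h, antibodies against each partner (one per run) detected binding, and scanned fluorescence was regression-normalized. Binding z-scores take the random background probes as reference.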
AGTCGAAGTTCACTAGGTAACGTAAGATTCAGCT registered a PBM binding z-score of 3.18. For GCTAGTTGGTCCGTAAAAGGTCACACACCGGTCG the value was 1.33.

With CGAACTAGGTCAGAACAGGACAGTGAAGGATGAT, the PBM binding z-score amounted to 4.94. For CGAAATAGGTCAGAACAGGACAGTGAAGGATGAT the value was 4.52. In the case of TAGCCTAGGTCATTCTGGGGCCAGTATAGAAAGC it was 1.98; in that of ATACCAAGGTGATCGTGACGTCGTTGATACTAAC, 0.582. In the case of CGTCCAAGGTCAAGGTTAGTGAAAGAGACTCGAA it was 5.02; in that of TCGAGTAGGTTAGTCGGGGGATTCAGCCAACATA, 0.0949. In the case of GCTCGGAGGGCAAGGTCAGAGCTTTGTCCGTAGA, the PBM binding z-score turned out to be 1.23. For CCGAGTAGGTTATGGGGCATTCATGCAACGGTGA the value was 3.65; for ACTAGCAGTCCAAGGGTCACTCAAGATTAGTCCG, 3.5; for ATCGAAAGGTCCTGAGGTGAGTATACAGAAAGGC, 0.686.

Sequence AGTCAAAGTTCACTTGGTAACGTAAGATTCAGCT showed a PBM binding z-score of 5.08.

TCTAGCACGCCAGAGGGTCACTCAAGAGGTACGG came in with a PBM binding z-score of 0.836. For CCAACTAGGTCAAGGTCAAAGTCGGTTTGTGCCA the value was 9.18.

TCAGACAGGTGAAGGTAACACAGGTACGCAGTCG had a PBM binding z-score of 1.29. In the case of TTACCAAGGTGAGCTGAGGTCGTCGATCCAACTC it was 0.26. For TCATATAGGTAAATGCTAGGTGAGAGTCCGATCT the value was 0.622. For TCTTGTAGATTAAAGGTTAAGAAAGCCGAAGCCT the value was 5.78; for TCAGACAGGTGCAGGTAACTCAGGTACGCAGTCG, 0.493. Sequence CGTCAAAGTTCAACTAAAGTAACGTAAAGCACGC came in with a PBM binding z-score of 5. In the case of AATACAGGGTCACTAGGCCAGACTAGGTACGAAT it was 7.65; in that of TTACCATGGTGAGCTGAGGTCGTTGATCCAACTC, -0.38. In turn, CAGCCTAGGTCAGGGCCAGTAAAGGAGGAACGTT returned a PBM binding z-score of 0.751. For TCTTGTAGATCAATAGAGTTTAAGAAAGTGCGCT, the PBM binding z-score was -0.0887. In the case of TCGAGGAGGTTACCAATGGGGCATTCAGCTTTCT it was 0.171. For CGTCCAAGGTCAGAGATGTCAGTGAATGCCGAGT the value was 2.24; for CACACTAGGTCACGAAAGGTCAAAGTCGAATGAC, 9.73.

GATACAGGGTCAGCTAGAGGCAAGAGTATGGAAA had a PBM binding z-score of 3.78. For CGAACTAGGTCACAACAGGACAGTGAAGGATGAT the value was 7.81; for ATATGTAGGTTTAGGGTCATTCAGGTTGGTTCGC, 5.96; for CCGACTGGGGCAAGGTTAGCATAACGCACAGCCA, 2.6. CGTCCAAGGTCATCGGAGGTCAGTGAAGACAGAT had a PBM binding z-score of 5.99.

In turn, TCTCGGAGGACACGAAAGGTCAGAGTTCGACATC registered a PBM binding z-score of 1.72. For CCTACTGGCCCACGAAAGGTCATTGATTCAGTGA the value was 0.749; for TCATATAGGTAAAGGCGAAAGTCGAACGATATGA, 1.1; for CAAACTAGGTCAGAGAGGTCAAAGTCCGTGCGTA, 8.4. For TAGCCTAGGTCAGATCGGGCCAGTATCCGCTATA the value was 0.405. The sequence CTCGAAAGGCCGGTTGAGGTGAGTATACGGATAA yielded a PBM binding z-score of -0.122.
